The record followed here is PubChem BioAssay AID430 (Sanford-Burnham Center for Chemical Genomics, 2006).

Molecules are shown by their SMILES. Screen size: about 63,000 compounds; about 1,100 (1.7%) were called active. No stated cut-off is given here; in the data, active means cytotoxicity above about 50%; inactive means the rest. Only a selection was taken, and actives are over-represented in it overall. Measured potencies and affinities stand elsewhere.

The experiment can be described thus: cytotoxicity in HPDE-C7 cells, cell-based, fluorescence, HTS (AID 430).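 Further: cells exposed to compound for 48 hours before viability readout; 0% = vehicle and 100% = reference cytotoxic drug.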 The conditions noted are these: HPDE-C7 pancreatic duct cells viability, at 10 µM, hits give high values.
Regarding `Cc1ccc(-n2nnc3c(=O)n(Cc4cccc(C)c4)cnc32)cc1`, the cytotoxicity is 0.4% (inactive).

In the case of `Brc1ccc2[nH]ncc2c1`, the cytotoxicity was -5.6% (inactive).

For the molecule `CC(C)CCn1nnnc1C(c1ccccc1F)N1CCC(C(N)=O)CC1` (configuration not stated), the cytotoxicity was -13.3% (inactive).

Consider `c1csc(CSc2nc3ccccc3s2)c1`, for which the cytotoxicity was -16.5% (inactive).

For `CCOc1ccc(N2C(=O)C3CCCN3C2=O)cc1` (configuration not stated), the cytotoxicity is 3.6% (inactive).

Turning to `O=C(Nc1ccccc1N1CCN(C(=O)c2ccc(Cl)cc2)CC1)c1cc2ccccc2o1`, the cytotoxicity was -2.7% (inactive).

As for `Cc1cccc(C)c1NC(=O)N1CCC(n2cnc3ccccc32)CC1`, the cytotoxicity was -24.3% (inactive).

`COc1ccc(N(CC(=O)NC2CCCC2)C(=O)Cn2nnc(-c3ccc(C)cc3)n2)cc1OC`: the cytotoxicity is -4.2% (inactive).

Regarding `CCOc1ccc(C(=O)N2CCN(c3ccccc3)CC2)cc1OCC`, the cytotoxicity was -51.5% (inactive).

`N#Cc1c(NC(=O)c2ccc(Br)o2)n(-c2ccccc2)c2nc3ccccc3nc12`: the cytotoxicity is 54.7% (active).

For `COc1ccc2c(C)nc(Nc3nc(C)cc(C)n3)nc2c1`, the cytotoxicity was -4.7% (inactive).

For the molecule `CNc1oc(-c2ccccc2Cl)nc1C#N`, the cytotoxicity was -3.8% (inactive).

Consider `CCOc1ccc2nc(C(C)O)[nH]c2c1` (configuration not stated), for which the cytotoxicity was -5.7% (inactive).

For `c1ccc(CNc2nc3ccccc3[nH]2)cc1`, the cytotoxicity is -11.8% (inactive).

Take `Cc1nnc(NC(=O)c2ccc(S(=O)(=O)N3CCCCCC3)cc2)o1`: the cytotoxicity is 7.5% (inactive).

In the case of `Cc1oc2ccc(OC(=O)N3CCOCC3)cc2c1C(=O)OC(C)C`, the cytotoxicity is -25.5% (inactive).

On to `c1ccc(C2=Nn3c(nnc3-c3cc(-c4ccccc4)n[nH]3)SC2)cc1`, for which the cytotoxicity was 5.2% (inactive).

`Cc1ccc(NC(=O)c2ccc(OC(=O)c3ccco3)cc2)cc1`: the cytotoxicity was -5.6% (inactive).

As to `CCC(=O)Nc1ccc(F)c(Cl)c1`, the cytotoxicity was -11.3% (inactive).

With `COc1cccc(C(=O)Nc2nnc(-c3ccc(Cl)cc3)o2)c1`, the cytotoxicity is 85.7% (active).

As for `CCCCOc1ccc(-c2c(C#N)c(N)nc(SCC(N)=O)c2C#N)cc1`, the cytotoxicity is 82.5% (active).

Turning to `O=C(NCc1ccc2c(c1)OCO2)c1nnc(Cc2ccc(Cl)cc2)o1`, the cytotoxicity was -0.3% (inactive).

On to `O=C(NC1CCCCC1)C(c1ccccc1F)N(Cc1ccco1)C(=O)Cn1nnc2ccccc21` (configuration not stated), for which the cytotoxicity was 63.4% (active).

Regarding `Nc1c(C(=O)NC2CCCC2)c2nc3ccccc3nc2n1/N=C/c1cccnc1`, the cytotoxicity was 62.6% (active).

Turning to `O=C1c2ccccc2C(=O)N1Cc1ccco1`, the cytotoxicity is -1.5% (inactive).

Turning to `CCn1c(=O)cc(SCC(=O)NCc2ccco2)c2ccccc21`, the cytotoxicity is 62.1% (active).

`CNC(=O)c1ccc(N(Cc2ccccc2)S(C)(=O)=O)cc1`: the cytotoxicity was 2.3% (inactive).

As to `COc1cccc(-c2cc(C(=O)N3CCN(c4ncccn4)CC3)c3ccccc3n2)c1`, the cytotoxicity was -4.1% (inactive).

With `C=CCOC(=O)C1=C(C)NC(SCC(=O)Nc2ccc(C)c(Cl)c2)=C(C#N)C1c1ccco1` (configuration not stated), the cytotoxicity was 0.2% (inactive).

On to `CCn1c(CNC(=O)C(C)(C)C)nc2ccccc21`, for which the cytotoxicity was -1.1% (inactive).

On to `COc1ccc(S(=O)(=O)C(C#N)c2nc3ccccc3nc2N2CCCC(C)C2)cc1` (configuration not stated), for which the cytotoxicity was 61.7% (active).

Take `CCOC(=O)Nc1ccc2c(c1)N(C(=O)CN1CCN(C)CC1)c1ccccc1S2`: the cytotoxicity was 5.2% (inactive).

For `COc1cc(-c2nnc3sc(-c4cccs4)nn23)cc(OC)c1OC`, the cytotoxicity was 75.8% (active).

`COc1cc(Cn2c(-c3nonc3N)nc3ccccc32)ccc1C`: the cytotoxicity was 30.4% (inactive).

Take `COc1cccc(C2C(C#N)=C(N)OC3=C2C(=O)CCC3)c1OC(=O)c1ccco1` (configuration not stated): the cytotoxicity is -11.1% (inactive).

Consider `COc1ccc(C(=O)n2cnc(N)n2)cc1`, for which the cytotoxicity was 2.7% (inactive).

For `O=C(Nc1ccccc1N1CCN(C(=O)c2ccccc2)CC1)c1cc2ccccc2o1`, the cytotoxicity was -8.3% (inactive).

Consider `CC(C)(C)C1CCc2c(sc(NC(=O)c3cc(C4CC4)on3)c2C#N)C1` (configuration not stated), for which the cytotoxicity is 30.3% (inactive).

On to `Cc1ccc(/C(O)=C2\C(=O)C(=O)N(c3cc(C)on3)C2c2cccc(Cl)c2)cc1` (configuration not stated), for which the cytotoxicity was 51.8% (active).

As to `O=C1NCCCC2c3c(cc(Br)c(O)c3Br)OC12N1CCOCC1` (configuration not stated), the cytotoxicity was -5.7% (inactive).

With `C=CCn1cnc2c(c1=O)c1nc3ccccc3nc1n2/N=C/c1cccc(OC)c1OC`, the cytotoxicity is 46.6% (inactive).

`c1ccc2c(c1)nc(N1CCOCC1)c1c3ccccc3[nH]c21`: the cytotoxicity is -21.6% (inactive).

For the molecule `COc1ccc(/C=N/n2cnnc2SCc2ccccc2)cc1`, the cytotoxicity was 3.5% (inactive).

With `CCn1c(CN2CCCCCC2=O)nnc1SCc1cnc(-c2ccccc2)s1`, the cytotoxicity was 4.1% (inactive).

With `Cc1ccc2nc3c(cc2c1)CN(Cc1ccco1)C(=NCC1CCCO1)S3` (configuration not stated), the cytotoxicity was -19.9% (inactive).

On to `Cc1cc2nc(NC3=NCN(Cc4ccc5c(c4)OCO5)CN3)nc(C)c2cc1C`, for which the cytotoxicity is 93.4% (active).

For `CCNc1nc(CC)nc2c1oc1ccccc12`, the cytotoxicity was -12.6% (inactive).

For `CCOC(=O)Cc1csc(NC(=O)CCS(=O)(=O)Cc2ccccc2)n1`, the cytotoxicity was 0% (inactive).

On to `C=CS(=O)(=O)c1ccc(Oc2ccc(S(=O)(=O)C=C)cc2)cc1`, for which the cytotoxicity is 93.9% (active).

Turning to `CCCc1nc(N2CCOCC2)c(C#N)c2c1CCCC2`, the cytotoxicity is -18.8% (inactive).

For the molecule `CCOc1ccc(CCNC(=O)C2CCN(c3nn4c(=O)cc(C)nc4s3)CC2)cc1OCC`, the cytotoxicity was -6.6% (inactive).

`CCn1c(Cc2ccc(OC)cc2)nnc1SCC(=O)Nc1nc2ccccc2s1`: the cytotoxicity was -6% (inactive).

For the molecule `C=Cn1ccnc1P(=S)(c1ccc2c(c1)c1ccccc1n2CC)c1nccn1C=C`, the cytotoxicity is 73.4% (active).

For `COc1ccc(-c2ccc(SCC(=O)NCc3ccco3)nn2)cc1OC`, the cytotoxicity was 7.2% (inactive).

As for `CC(NC(=O)c1ccc(CS(=O)(=O)Cc2ccccc2F)o1)c1ccc2c(c1)OCCO2` (configuration not stated), the cytotoxicity was -10.6% (inactive).

Turning to `COc1cc(-c2csc(N3CCOCC3)n2)cc(OC)c1OC`, the cytotoxicity is 4.3% (inactive).

With `Cc1ccc(CC2SC(=O)NC2=O)cc1Cl` (configuration not stated), the cytotoxicity was -2.2% (inactive).

As for `COc1ccc(Cl)cc1N(CC(=O)N1CCN(Cc2ccccc2)CC1)S(C)(=O)=O`, the cytotoxicity was -0.8% (inactive).

Regarding `CCc1cc2c(N3CCN(c4nnc(CC)s4)CC3)ncnc2s1`, the cytotoxicity is 15.2% (inactive).

In the case of `CC(=O)C1=C(C)OC(N)=C(C#N)C1c1ccncc1` (configuration not stated), the cytotoxicity is -7% (inactive).

Regarding `N#C/C(=C(/O)CN1CCOCC1)c1nc2ccccc2s1`, the cytotoxicity was 1.3% (inactive).

For `COc1ccc(CCNC(=O)C2CCCN(C(=O)N(C)C)C2)c(OC)c1` (configuration not stated), the cytotoxicity was -5.4% (inactive).

As to `N#Cc1nc(-c2ccc(F)cc2)oc1N1CCCC1`, the cytotoxicity was -7.6% (inactive).

For `COc1ccc(CN(CC2CCCO2)S(=O)(=O)c2ccc(C(=O)O)cc2)cc1OC` (configuration not stated), the cytotoxicity is 8.1% (inactive).

Regarding `CS(=O)(=O)c1ccc2nc(NC(=O)Oc3ccccc3)sc2c1`, the cytotoxicity is 3.4% (inactive).

Take `O=C(CCNS(=O)(=O)c1cccs1)NCc1ccco1`: the cytotoxicity is -2.8% (inactive).

`COc1ccc2c(c1)C=CC1(O2)N(CCO)c2ccccc2C1(C)C` (configuration not stated): the cytotoxicity is 32.6% (inactive).

Take `O=C(COc1cccc2cccnc12)Nc1nccs1`: the cytotoxicity was 8.2% (inactive).

`COc1ccccc1CNC(=O)CN(c1ccc(C)cc1)S(=O)(=O)c1c(C)n[nH]c1C`: the cytotoxicity is 4.9% (inactive).

Turning to `Clc1ccccc1-c1nnc2sc(-c3ccncc3)nn12`, the cytotoxicity was -13.4% (inactive).

`CCCc1[nH]n(-c2nc3ccccc3s2)c(=O)c1C=NCCN1CCOCC1`: the cytotoxicity was 8.6% (inactive).

On to `Cc1cc(O)c(-c2cc(C(=O)Nc3ccc(S(=O)(=O)N4CCOCC4)cc3)[nH]n2)cc1C`, for which the cytotoxicity is 1% (inactive).

As for `COc1ccc(CC(=O)Nc2ccc(-c3noc(-c4cc(OC)c(OC)c(OC)c4)n3)cc2)cc1`, the cytotoxicity was -2.7% (inactive).

In the case of `COc1ccc(-c2nsc3c(N4CCN(S(=O)(=O)c5ccccc5)CC4)ncnc23)cc1`, the cytotoxicity was 55.2% (active).

Turning to `O=C(c1ccccc1)N(Cc1ccc(F)cc1)C1CCS(=O)(=O)C1` (configuration not stated), the cytotoxicity is -9.7% (inactive).

On to `Cc1cccc(OCc2nnc(SCC(=O)N(C(C)C)C(C)C)n2Cc2ccco2)c1C`, for which the cytotoxicity is -16% (inactive).

As to `Cc1c(C(=O)OCC2CCCO2)[nH]c2c1C(=O)CC(c1ccc(N(C)C)cc1)C2` (configuration not stated), the cytotoxicity is -4.3% (inactive).

Take `Cn1c(C(=O)N2CCCC2)cc2c(=O)n(C)c3ccccc3c21`: the cytotoxicity was 14.1% (inactive).

On to `CCOC(=O)C1CCCN(CC(=O)Nc2c(C(=O)OC)[nH]c3ccc(C)cc23)C1` (configuration not stated), for which the cytotoxicity is -8.3% (inactive).

Take `CC(=O)OCCNc1cc(N2CCN(C)CC2)c2noc3c2c1C(=O)c1ccccc1-3`: the cytotoxicity is 7.3% (inactive).

For `CC1=C(C#N)c2nc(N)c(C#N)c(C)c2/C1=C\c1ccccc1`, the cytotoxicity is 107% (active).

Turning to `Cc1cc(C(=O)CSc2nnc(NCc3ccccc3)s2)c(C)n1C`, the cytotoxicity is 58% (active).

As to `CC(=O)C1=C(C)NC(SCC(=O)c2cc(Cl)ccc2Cl)=C(C#N)C1c1ccco1` (configuration not stated), the cytotoxicity is 53% (active).

On to `O=C(Nc1ccc2oc(-c3ccccc3F)nc2c1)c1ccc2c(c1)OCCO2`, for which the cytotoxicity is 46.2% (inactive).

For `COc1ccc(-c2nnc(NC(=O)c3ccc(S(=O)(=O)N4CCCc5ccccc54)cc3)o2)cc1`, the cytotoxicity is 53.1% (active).

As for `CCNc1ccc2c(Cl)cc(=O)oc2c1`, the cytotoxicity was -2% (inactive).

In the case of `COC(=O)C1=C(CSCc2ccco2)NC(=O)NC1c1cc(C)ccc1C` (configuration not stated), the cytotoxicity was -3.6% (inactive).

As to `O=S(=O)(NCCc1csc(-c2ccccc2)n1)c1ccc2c(c1)OCCO2`, the cytotoxicity is 6.2% (inactive).

In the case of `O=C(Cc1cccs1)Nc1ccc(NC(=O)c2ccco2)cc1`, the cytotoxicity was -14.5% (inactive).

Take `CCc1nc2ccccc2n1CC(=O)N(C(C)CC)C1CCS(=O)(=O)C1` (configuration not stated): the cytotoxicity is -20.3% (inactive).

For the molecule `CCn1c(N2CCC(Cc3ccccc3)CC2)nc2c1c(=O)[nH]c(=O)n2C`, the cytotoxicity was -25.9% (inactive).

With `CCc1cc2c(=O)c(-c3nc4ccccc4[nH]3)coc2cc1OC(=O)N1CCOCC1`, the cytotoxicity was -31.2% (inactive).

For the molecule `COc1ccc(OC)c(Nc2nc(-c3sc(N)nc3C)cs2)c1`, the cytotoxicity was 34.5% (inactive).

For `COc1ccc(CCNC(=O)Cn2c(-c3nonc3N)nc3ccccc32)cc1OC`, the cytotoxicity was 6.6% (inactive).

With `Cc1ccc(-c2ccc(=O)n(CCC(=O)NCCN3CCCCC3C)n2)cc1` (configuration not stated), the cytotoxicity is 5.1% (inactive).

With `COc1cc(NC(=O)c2ccco2)c(OC)cc1NC(=O)c1cc(OC)c(OC)c(OC)c1`, the cytotoxicity was 52.3% (active).

With `CCc1ccccc1NC(=O)CN1CCC(NC(=O)COC)CC1`, the cytotoxicity was -16% (inactive).
